For the assay, the system named is zebrafish ABCB5 (Abcb5) multidrug transporter. As to the kind of experiment: qHTS for characterization and localization of zebrafish homologs of the human ABCB1 multidrug transporter: ABCB5 transfected cells. Conditions: CellTiter-Glo luminescence viability, 72 h. The text has this:
The zebrafish has emerged as a potential model to study the blood-brain barrier (BBB) given its similarities with mammalian systems. However, little information has been available with regard to homologous ATP-binding cassette transporters expressed at the zebrafish BBB. Two transporters that are highly expressed at the human BBB are P-glycoprotein (P-gp, encoded by the ABCB1 gene) and ABCG2 (encoded by the ABCG2 gene). In this study, we focus on characterization of P-gp homologs in the zebrafish, which has two genes that are homologous to human ABCB1 - abcb4 and abcb5. We generated stably-transfected cell lines to determine their substrate specificities. […] Zebrafish abcb4 also colocalized with claudin 5 expression in brain endothelial cells.
A high-throughput screen was performed as previously described on empty vector transfected cells, P-gp-overexpressing MDR-19 cells and cells transfected with full-length zebrafish abcb4 (ZF Abcb4) or abcb5 (ZF Abcb5). Briefly, cells were plated into 1536-well plates at a density of 500 cells/well in 5 uL media. […] CellTiter-Glo reagent (Promega) was dispensed into the wells, incubated for 5 min and luminescence was read on a ViewLux instrument (Perkin-Elmer). […]
On the technique in general: Quantitative high-throughput screening tests each substance at several concentrations.

Experimental findings from PubChem BioAssay AID1508633 (National Center for Advancing Translational Sciences (NCATS), 2021) are described below.

Records with an inconclusive call do not appear. Activity calls are given as the source filed them. Calls come from the whole dose curve; as a rule, active = well fitted inhibition curve with a large enough effect; inconclusive = small, poorly fitted or top-dose-only effect; inactive = no such curve, though single readings can be large or run the other way.

Turning to `C[C@@H]1[C@@H](CC(C[C@H]2O[C@@H]3O[C@]4(C)CC[C@@H]5[C@H](C)CC[C@@H]([C@H]2C)[C@@]35OO4)C[S+](=O)([O-])c2ccc(COC(=O)N(C)C)cc2)O[C@@H]2O[C@]3(C)CC[C@H]4[C@H](C)CC[C@@H]1[C@@]24OO3` (some centres not stated), the Potency is 590 nM (active).
Consider `C=CCON=C(C[C@H]1O[C@@H]2O[C@]3(C)CC[C@@H]4[C@H](C)CC[C@@H]([C@H]1C)[C@@]24OO3)[C@H]1O[C@@H]2O[C@]3(C)CC[C@H]4[C@H](C)CC[C@@H]([C@@H]1C)[C@@]24OO3`, for which the Potency was 526 nM (active).
